hcDAF-12 act = H. contortus DAF-12 nuclear receptor activators, primary screen, cell-based, luminescence, HEK293, lit1-tk-luc reporter; HEK293 hcDAF-12 lit1-tk-luc reporter; 0% DMSO, 100% Δ7-dafachronic acid; activation, % at 6.8 µM; 1.4% of 370,000 active; AID 652067, 2013;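 active = activation above the mean of all tested compounds plus 3 SD, cut at about 5.5% in these data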
DAX1 inh-1 = DAX1 (NR0B1) inhibitors on StAR promoter, primary screen, cell-based, luminescence, SF-1 (NR5A1), full-length DAX-1 | HEK293T StAR-luciferase reporter, SF-1/DAX-1 repression relief | inhibition, % at 6.8 µM | 1.1% of 370,000 active;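 active = inhibition above the mean over all tested compounds plus 3 SD, cut at about 3.6% in these data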;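 also: higher inhibition means more luminescence from relief of DAX-1 repression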
ssDAF-12 act = S. stercoralis DAF-12 nuclear receptor activators, primary screen, cell-based, luminescence, HEK293, GRIP1 co-expression, lit1-tk-luc. Nuclear hormone receptor DAF-12 (Strongyloides stercoralis). HEK293 ssDAF-12/GRIP1 lit1-tk-luc reporter; % of 3 µM dafachronic acid response. activation, % at 6.8 µM. 1% of 370,000 active;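 active = activation above the mean over all tested compounds plus 3 SD, cut at about 0.9% in these data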
DAX1 inh-2 = DAX1 (NR0B1) inhibitors, primary screen, cell-based, HEK293, Gal4-DAX1, luciferase luminescence; inhibition, % at 6.75 µM; Nuclear receptor subfamily 0 group B member 1 (Homo sapiens), P51843; HEK293 Gal4-DAX1 luciferase reporter; 0.99% of 340,000 active;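 active = inhibition above the mean over all tested compounds plus 3 SD, cut at about 4.2% in these data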;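 also: inhibition shows as a rise in luminescence from relieved DAX1 repression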
hgDAF12 agonist = H. glycines DAF-12 receptor agonists, primary screen, cell-based, luminescence, HEK293, GAL4 fusion, UAS-luciferase | HEK293 GAL4-hgDAF12 UAS-luciferase reporter, agonist luminescence; normalized to butyrate control | 1.8% of 370,000 active | activation, % at 6.8 µM | Nuclear hormone receptor DAF-12 (Heterodera glycines), GAL4 fusion;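 active = activation above a cutoff set at the mean of all screened compounds plus 3 SD, cut at about 10% in these data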
LXR ag = LXR agonists, Gal4 luciferase reporter, confirmation, counter-screen for hcDAF-12 agonist project, cell-based, luminescence, HEK293, H. contortus campaign; 3,400 tested, under 10 active; HEK293 Gal4-LXR tk-luc reporter, 24 h; normalized: DMSO 0%, positive control 100%; shares compounds with hcDAF-12 act; activation, % at 6.8 µM;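 active = mean percent activation of the reporter above a cutoff set as the average over tested compounds plus their standard deviation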
Target sequence (P55055 whole entry, looked up, the tested form may be a part): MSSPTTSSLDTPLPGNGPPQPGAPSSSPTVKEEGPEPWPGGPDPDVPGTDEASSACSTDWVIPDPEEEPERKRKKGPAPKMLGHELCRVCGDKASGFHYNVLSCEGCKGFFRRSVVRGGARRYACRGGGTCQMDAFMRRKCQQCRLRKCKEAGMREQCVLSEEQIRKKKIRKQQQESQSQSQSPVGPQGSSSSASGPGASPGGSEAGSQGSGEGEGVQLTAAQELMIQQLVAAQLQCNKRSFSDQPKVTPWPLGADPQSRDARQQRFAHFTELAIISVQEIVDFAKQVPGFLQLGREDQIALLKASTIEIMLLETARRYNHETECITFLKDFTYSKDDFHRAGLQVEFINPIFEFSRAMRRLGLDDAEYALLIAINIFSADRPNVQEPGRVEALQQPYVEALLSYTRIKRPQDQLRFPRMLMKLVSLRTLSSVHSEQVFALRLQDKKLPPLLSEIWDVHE
hcDAF12 conf = H. contortus DAF-12 receptor agonists, confirmation, cell-based, luminescence, HEK293, lit1-tk-luc, triplicate. HEK293 hcDAF-12 lit1-tk-luc reporter; % of Δ7-dafachronic acid response. 61% of 3,400 active. shares compounds with hcDAF-12 act. activation, % at 6.8 µM;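 active = mean activation across triplicate tests above the threshold derived from the earlier primary screen, cut at about 5.5% in these data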
Large screens that a line does not name were inactive (follow-up assays come after a bar, where shown). Only some compounds are listed: those with a hit (about 4.1% of all), similar ones and a draw of the others.

CC1(C(=O)Nc2ccc3c(c2)OCO3)CCN1C(=O)CC1CC1 (configuration not stated)	none (no result: DAX1 inh-2)
Cn1ccnc1Sc1ccc(/C=N/NC(=O)c2ccccc2O)cc1[N+](=O)[O-]	hcDAF-12 act 9.5 | LXR ag inactive | hcDAF12 conf 7.2
C[C@]12Cc3ccccc3C1CC1=N[C@@H](c3ccccn3)O[C@@]13C[C@@H]2C(=O)N3C1CCN(Cc2ccccc2)CC1 (some centres not stated)	none (no result: DAX1 inh-2)
O=C(Nc1ccc(Br)cc1)Nc1ccccc1Cl	hcDAF-12 act 7.7 | LXR ag inactive | hcDAF12 conf inactive
Cc1ccccc1NC(=O)C1COc2ccccc2O1 (configuration not stated)	none
Cc1cc(C)c2c(N)c(C(=O)Nc3nccs3)sc2n1	hcDAF-12 act 18, ssDAF-12 act 2.3, hgDAF12 agonist 16 | LXR ag inactive | hcDAF12 conf 24
COc1ccc(NC(=O)Nc2ccc3c(c2)C(=O)N([C@H](C)CO)C[C@@H](C)[C@@H](CN(C)Cc2ccc4c(c2)OCO4)OCCCC[C@H](C)O3)cc1	none (no result: DAX1 inh-2)
Cc1noc(/C=C/N(C)C)c1S(=O)(=O)N1CCc2ccccc21	hcDAF-12 act 7.4 | LXR ag inactive | hcDAF12 conf 5.7
COc1ccc(CN(CC(=O)NCc2ccc3c(c2)OCO3)C(=O)c2csnn2)cc1	none
CC1CCc2nc(/C(C#N)=C/c3cccnc3)sc2C1 (configuration not stated)	hcDAF-12 act 7.1, DAX1 inh-1 3.8, DAX1 inh-2 6.4, hgDAF12 agonist 13 | LXR ag inactive | hcDAF12 conf inactive
Cc1ccc2c(c1)sc(=NC(=O)C1CC1)n2C	hcDAF-12 act 8.7, ssDAF-12 act 1.7, hgDAF12 agonist 13 | LXR ag inactive | hcDAF12 conf 14
COC(CNC(=O)[C@H](Cc1c[nH]c2ccccc12)NC1(C(=O)NCc2ccccc2)CCCCC1)OC	none (no result: DAX1 inh-1, DAX1 inh-2)
O=C(NC(c1ccc(-c2ccccc2)cc1)c1cnccn1)C1CCN(CCN2C(=O)c3ccccc3C2=O)CC1 (configuration not stated)	none (no result: DAX1 inh-2)
Oc1ccc(-c2cn3cc(C(F)(F)F)ccc3n2)cc1	hcDAF-12 act 7.7, hgDAF12 agonist 12 | LXR ag inactive | hcDAF12 conf 9.0
CCOC(=O)c1cc([N+](=O)[O-])cc([N+](=O)[O-])c1Sc1ncnc2nc[nH]c12	none
COc1ccc(N2C(=O)c3n[nH]c(C(C)C)c3C2c2ccc(F)cc2)cc1 (configuration not stated)	none (no result: DAX1 inh-2)
Cc1noc(C)c1NC(=O)N(C)C[C@H]1OCCCC[C@@H](C)Oc2ccc(NC(=O)c3ccccc3)cc2C(=O)N([C@H](C)CO)C[C@@H]1C	none
COC(=O)c1cnc(N)s1	none
Cc1ccccc1-c1cc2c(nn1)-c1ccccc1C2=O	hcDAF-12 act 7.2, ssDAF-12 act 1.5 | LXR ag inactive | hcDAF12 conf 6.2
CSCCCNC(=O)C1CCN(S(=O)(=O)c2ccc3[nH]c(=O)oc3c2)CC1	none (no result: DAX1 inh-2)
O=c1c(-c2ccc(Cl)cc2)c[nH]n1-c1ccccc1	none
O=C(Nc1ccc(Cl)cc1)N1CCc2ccccc2C1	none
S=c1nc(-c2ccc(Br)cc2)[nH]c2ccccc12	hcDAF-12 act 7.3 | LXR ag inactive | hcDAF12 conf 9.0
O=c1[nH]c(-[n+]2ccc3ccccc3c2)c(/C=N/N=C(\[O-])c2ccccc2)s1	hcDAF-12 act 9.0 | LXR ag inactive | hcDAF12 conf inactive
O=c1cc(-c2ccc(O)cc2)oc2ccccc12	none
Cc1cccc(NCc2nc3ccccc3n2C)c1	hcDAF-12 act 7.5 | LXR ag inactive | hcDAF12 conf 6.9
CC(CCN1CCC(C(O)(c2ccccc2)c2ccccc2)CC1)Oc1cc(F)cc(C#N)c1 (configuration not stated)	none (no result: DAX1 inh-2)
O=c1cc(N2CCN(c3cccc(C(F)(F)F)c3)CC2)[nH]c(=O)n1-c1ccccc1	none (no result: DAX1 inh-1, DAX1 inh-2)
O=C(CC(Nc1cccc(Cl)c1Cl)C(=O)OCC(=O)c1cccs1)c1ccccc1 (configuration not stated)	hcDAF-12 act 7.4 | LXR ag inactive | hcDAF12 conf inactive
C=CS(=O)(=O)N(C(=C)C(=O)OC)S(C)(=O)=O	none (no result: DAX1 inh-2)
COc1cccc(-c2cccc(NC(=O)C3CCN(CC4CCOC4)CC3)c2)c1 (configuration not stated)	none
CC(=O)N1N=C(c2ccc(C)cc2)CC1c1ccco1 (configuration not stated)	none
COc1ccc(-n2c(SCC(=O)NCC3CCCO3)nc3c([nH]c4ccccc43)c2=O)cc1 (configuration not stated)	hcDAF-12 act 7.3 | LXR ag inactive | hcDAF12 conf inactive
C/C(=N\NC(=O)c1ccccc1)c1c(C)[nH]n(-c2ccccc2)c1=O	hcDAF-12 act 9.2, DAX1 inh-2 4.8 | LXR ag inactive | hcDAF12 conf inactive
C=CCn1c(O)c(N=Nc2ccccc2[N+](=O)[O-])c2ccccc21	hcDAF-12 act 6.7, ssDAF-12 act 1.1 | LXR ag inactive | hcDAF12 conf 8.4
Cc1ccccc1N1CCN(C(=O)CCn2nnc3ccccc32)CC1	hcDAF-12 act 8.5, hgDAF12 agonist 13 (no result: DAX1 inh-2) | LXR ag inactive | hcDAF12 conf 6.4
O=C(CSc1nccc2ccccc12)N1CCN(c2ccccn2)CC1	hcDAF-12 act 8.2 | LXR ag inactive | hcDAF12 conf inactive
Cn1cc([N+](=O)[O-])c(C(=O)N/N=C\c2c[nH]c3ccccc23)n1	hcDAF-12 act 16 | LXR ag inactive | hcDAF12 conf inactive
C=CCN1C(=O)[C@@H](CC(=O)NCc2ccc(OC)c(OC)c2)[C@]2(C(=O)OC)CCCCC=C12	none (no result: DAX1 inh-2)
CNC(=O)NC(=O)C(OC(=O)CCNS(=O)(=O)c1ccccc1)c1ccccc1 (configuration not stated)	hcDAF-12 act 7.2 | LXR ag inactive | hcDAF12 conf inactive
Cc1ccc2cc(/C=N/NC(=O)c3ccc(F)cc3)c(Cl)nc2c1	none
COC(=O)[C@]12C[C@H](CC(=O)NCc3cccs3)C(=O)N(Cc3ccccc3)C1=C[C@H](C(C)(C)C)O[C@@H]2C	none (no result: DAX1 inh-2)
CCC(=O)Nc1ccc(C(=O)COC(=O)Cc2ccsc2)cc1	none
O=P1(O)C=C(c2ccccc2)OC(c2ccccc2)=C1	hcDAF-12 act 9.9, ssDAF-12 act 1.4 | LXR ag inactive | hcDAF12 conf 11

Compound activity: PubChem BioAssay, The Scripps Research Institute Molecular Screening Center
